The nature of assay [1]: Nuclear factor erythroid 2-related factor 2/antioxidant responsive element (Nrf2/ARE) small molecule agonists: qHTS cell viability counter screen in human keratinocytes (AID 1919968; active means well fitted curve in the direction sought with a large enough effect in the repeat runs; an effect the other way counts as inactive or inconclusive; further: nearly all actives have a fitted effect of over 55% in size; further: potency means the concentration at half of the fitted maximal effect). In outline:
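Cytotoxicity was multiplexed with the Nrf2/ARE luciferase assay in the same wells. Stably transfected HaCaT keratinocytes were treated with test compounds for 23 h at 37 C. Cell viability was then measured by CellTiter-Fluor fluorescence.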
Background: Quantitative high-throughput screening tests each substance at several concentrations.

For assay [2], the target named is Gonadotropin-releasing hormone receptor (Homo sapiens) (UniProt P30968). In words: Human gonadotropin-releasing hormone receptor (GnRHR) small molecule agonists, calcium flux assay in GnRHR-HEK293 cells (AID 1920063). Further: nearly all actives have a fitted effect of over 35% in size. Further: potency means the concentration at half of the fitted maximal effect. The essentials:
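Agonist activity was measured as intracellular calcium flux in HEK293 cells engineered to stably express human GnRHR. After dye loading for 1 hour at 37 C, compounds in DMSO were added and fluorescence was followed for 3 minutes.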
A general note: Calcium flux is commonly read through the fluorescence of an indicator in the cells.

The target in assay [3] is KiSS-1 receptor (Homo sapiens) (UniProt Q969F8). Nature of the assay: Human kisspeptin (KISS1R) small molecule agonists, calcium flux assay in KISS1R-HEK293 cells (AID 1920064; active means well fitted curve in the direction sought with a large enough effect in the repeat runs; an effect the other way counts as inactive or inconclusive). The essentials: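 Agonist activity is monitored as intracellular calcium rise in engineered HEK293 cells carrying human KISS1R. Cells are dye-loaded for 1 h at 37 C before compound addition, and fluorescence is recorded for 3 min.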

Assay [4] can be described thus: G protein-coupled receptor (GPCR) small molecule agonists, calcium flux assay: HEK293 wild type cell line counter screen (AID 1920065). The essentials:
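Seed cells, incubate 18 h (37 C, 5% CO2); add calcium dye, 1 h at 37 C; pin-transfer compounds, ATP control or DMSO; read fluorescence 480/540 nm each second for 3 min.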

Assay [5] in a line: p53 small molecule agonists, cell-based qHTS assay with human liver microsomes (AID 1963577).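 Further: p53 response element beta-lactamase reporter cells with liver microsomes plus NADPH.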 In outline: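 16 h, 37 C exposure of p53RE-bla cells to compounds with human liver microsomes and NADPH (0.5 mg/mL final each); detection via LiveBLAzer mixture, 2 h dark at room temperature.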
Assay [6] in a line: p53 small molecule agonists, cell-based qHTS assay with rat liver microsomes (AID 1963578). The essentials: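 With rat liver microsomes and NADPH present (0.5 mg/mL final each), p53RE-bla cells are treated with compound for 16 h at 37 C. LiveBLAzer detection mixture is then applied for 2 h at room temperature in the dark.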
A short description of assay [7]: p53 small molecule agonists, cell-based qHTS assay with rat liver microsomes: qHTS cell viability counter screen (AID 1963580). Further: nearly all actives have a fitted effect of over 45% in size. The essentials:
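After the beta-lactamase ratio was read, CellTiter-Glo was added to the same wells and luminescence measured at 30 min; cells had been treated 16 h at 37 C with compounds, rat liver microsomes and NADPH (0.5 mg/mL final each).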

Assay [8] is described as follows: p53 small molecule agonists, cell-based qHTS assay: qHTS cell viability counter screen (AID 1963581). Further: nearly all actives have a fitted effect of over 45% in size. In outline: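 Viability was counter-screened in parallel with the p53 agonist reporter by measuring intracellular ATP luminescence in the same HCT-116 p53RE-bla wells after 16 h compound treatment at 37 C.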
Assay [9] is described as follows: p53 small molecule agonists, cell-based qHTS assay (AID 1963582; active means well fitted activation curve with a large enough effect in the signal ratio in the repeat runs, not every such curve was filed as active; the % refers to the signal ratio). The essentials: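 Cells carrying a p53-responsive bla reporter are treated with test compounds for 16 h at 37 C; beta-lactamase activity is then detected with LiveBLAzer B/G FRET substrate after 2 h at room temperature.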
Assay [10] deals with 5-hydroxytryptamine receptor 2A (Homo sapiens) (UniProt P28223). In words: 5-hydroxytryptamine receptor 2A (HTR2A) small molecule antagonists, cell-based qHTS assay (AID 1963586). Further: nearly all actives have a fitted effect of over 45% in size. In outline:
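CHO cells stably expressing human HTR2A were plated for 18 h at 37 C, then loaded with calcium dye for 1 h. Compounds were preincubated 5 min at room temperature before DOI (4 nM solution) was added. Kinetic fluorescence was read for 3 min.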

The target is the same in assay [11]. Nature of the assay: 5-hydroxytryptamine receptor 2A (HTR2A) small molecule agonists, cell-based qHTS assay (AID 1963587). Further: nearly all actives have a fitted effect of over 30% in size. Further: potency means the concentration at half of the fitted maximal effect. The essentials: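 CHO cells stably expressing human HTR2A, plated 18 h, loaded with calcium dye 1 h at 37 C. Agonist mode: compounds added and intracellular calcium fluorescence recorded kinetically for 2 min at 1 sec intervals.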
Assay [12] has as its target Muscarinic acetylcholine receptor M1 (Homo sapiens) (UniProt P11229). Nature of the assay: Cholinergic receptor muscarinic 1 (CHRM1) small molecule agonists, cell-based qHTS assay (AID 1963589). Further: nearly all actives have a fitted effect of over 35% in size. The essentials: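 Cells were plated and incubated 18 h at 37 C/5% CO2, loaded with calcium dye for 1 h at 37 C, then treated with compounds in DMSO. Fluorescence was recorded kinetically at 1 sec intervals.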

Assay [13] is described as follows: cAMP Responsive Elements (CRE) small molecule agonists, cell-based qHTS assay (AID 1963590). The essentials:
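Cells carrying a CRE-driven beta-lactamase reporter (HEK 293T) are seeded, incubated overnight (18 h), and treated with test compounds for 3 h at 37 C; reporter activity is then detected with a FRET substrate after 2 h at room temperature.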

Assay [14] can be described thus: cAMP Responsive Elements (CRE) small molecule antagonists, cell-based qHTS assay (AID 1963591; active means well fitted inhibition curve with a large enough effect in the signal ratio in the repeat runs, not every such curve was filed as active; the % refers to the signal ratio). In outline:
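Cells (CRE-bla HEK 293T, DMEM with 10% dialyzed FBS and 25 mM HEPES) are seeded and incubated 18 h. Compounds are added with NKH477 agonist at 0.25 uM final for 3 h, then FRET substrate for 2 h.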

Assay [15] addresses Beta-2 adrenergic receptor (Homo sapiens) (UniProt P07550). Nature of the assay: Adrenergic beta2 receptor (ADRB2) small molecule antagonists, cell-based qHTS assay (AID 1963592). Further: series mostly up to about 92 µM; nearly all actives have a fitted effect of over 50% in size. The essentials: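 Assay format: CHO-ADRB2 cells, 18-20hr seeding at 37C/5% CO2, then compound plus 1nM isoproterenol agonist mix for 0.5hr RT. Homogeneous time-resolved fluorescence cAMP detection after 1hr, expressed as 665/615 nm ratio.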

Assay [16] has as its target D(2) dopamine receptor (Homo sapiens) (UniProt P14416). In words: Dopamine D2 receptor (DRD2) small molecule agonists, cell-based qHTS assay (AID 1963594). Further: nearly all actives have a fitted effect of over 35% in size. The essentials:
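HEK293 cells stably expressing human DRD2, pre-treated with PDE inhibitor Ro20-1724 (0.1 mM final) and compound 10 min at room temperature, then stimulated with NKH477 (200nM […]) for 30 min. cAMP read by HTRF (665/620 nm).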

The target of assay [17] is Muscarinic acetylcholine receptor M1 (Homo sapiens) (UniProt P11229). Nature of the assay: Cholinergic receptor muscarinic 1 (CHRM1) small molecule antagonists, cell-based qHTS assay (AID 1963588). Further: nearly all actives have a fitted effect of over 40% in size. In outline: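 Compounds were tested at 15 concentrations in three independent runs. Dye-loaded CHRM1-CHO cells were exposed 5 min at room temperature before stimulation by acetylcholine added at 50nM. Intracellular calcium was read kinetically on FDSS for 3 min.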

In assay [18] the target is D(2) dopamine receptor (Homo sapiens) (UniProt P14416). In words: Dopamine D2 receptor (DRD2) small molecule antagonists, cell-based qHTS assay (AID 1963595; active means well fitted inhibition curve with a large enough effect in the signal ratio in the repeat runs, with a control signal flat; the % refers to the signal ratio). The essentials: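 Cells were plated and grown for 24 h at 37 °C. Ro20-1724 (0.1 mM final) went in first, then compound for 10 min. NKH477 (200 nM) with quinpirole (12 nM) followed for 30 min at RT, then HTRF detection reagents for 1 h.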

Assay [19] deals with Beta-2 adrenergic receptor (Homo sapiens) (UniProt P07550). In words: Adrenergic beta2 receptor (ADRB2) small molecule agonists, cell-based qHTS assay (AID 1963593).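 Further: CHO cells stably overexpressing human ADRB2.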 The essentials: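 CHO cells stably over-expressing ADRB2 were plated overnight at 37C, then dosed with compounds plus a stimulation mix containing 100uM IBMX and 25uM Ro-20-1724 for 0.5hr at room temperature. cAMP was measured by HTRF competition, 1hr.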

Assay [20] is described as follows: p53 small molecule agonists, cell-based qHTS assay with human liver microsomes: qHTS cell viability counter screen (AID 1963579). Further: nearly all actives have a fitted effect of over 45% in size. Further: potency means the concentration at half of the fitted maximal effect. In outline: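 In this multiplexed counter screen, the reporter plates were subsequently treated with CellTiter-Glo so that cell viability, reflected by luminescence, could be recorded for p53RE-bla cells dosed 16 h with compounds under microsomal activation (HLM and NADPH).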

Results filed as inconclusive are left out. Active and inactive are the calls of the source. Unless noted, the call rests on the fitted dose curve.

Sequence of D(2) dopamine receptor (Homo sapiens) (P14416 whole entry, looked up): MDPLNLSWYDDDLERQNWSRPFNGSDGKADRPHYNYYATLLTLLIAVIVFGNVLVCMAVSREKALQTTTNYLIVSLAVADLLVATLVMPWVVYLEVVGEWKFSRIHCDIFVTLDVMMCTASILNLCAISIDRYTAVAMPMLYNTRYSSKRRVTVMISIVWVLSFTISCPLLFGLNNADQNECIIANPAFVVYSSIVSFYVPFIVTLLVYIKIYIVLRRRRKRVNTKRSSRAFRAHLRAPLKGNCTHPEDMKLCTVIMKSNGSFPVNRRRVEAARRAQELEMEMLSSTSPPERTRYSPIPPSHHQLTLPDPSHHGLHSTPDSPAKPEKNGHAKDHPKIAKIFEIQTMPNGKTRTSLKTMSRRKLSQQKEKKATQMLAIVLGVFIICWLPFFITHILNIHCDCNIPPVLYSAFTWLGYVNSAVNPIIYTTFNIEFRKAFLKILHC
Sequence of Muscarinic acetylcholine receptor M1 (Homo sapiens) (P11229 whole entry, looked up): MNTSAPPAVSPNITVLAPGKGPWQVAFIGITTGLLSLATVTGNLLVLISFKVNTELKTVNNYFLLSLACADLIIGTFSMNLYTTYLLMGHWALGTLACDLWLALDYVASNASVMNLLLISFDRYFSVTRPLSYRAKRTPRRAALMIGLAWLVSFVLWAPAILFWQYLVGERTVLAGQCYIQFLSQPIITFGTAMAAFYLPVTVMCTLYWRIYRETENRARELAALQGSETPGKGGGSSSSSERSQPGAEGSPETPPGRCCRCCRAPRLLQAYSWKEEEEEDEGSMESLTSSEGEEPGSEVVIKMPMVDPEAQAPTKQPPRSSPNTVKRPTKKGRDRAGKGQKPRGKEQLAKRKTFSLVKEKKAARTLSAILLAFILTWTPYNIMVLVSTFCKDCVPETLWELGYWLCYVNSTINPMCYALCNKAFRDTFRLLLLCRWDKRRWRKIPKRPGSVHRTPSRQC
Sequence of Gonadotropin-releasing hormone receptor (Homo sapiens) (P30968 whole entry, looked up): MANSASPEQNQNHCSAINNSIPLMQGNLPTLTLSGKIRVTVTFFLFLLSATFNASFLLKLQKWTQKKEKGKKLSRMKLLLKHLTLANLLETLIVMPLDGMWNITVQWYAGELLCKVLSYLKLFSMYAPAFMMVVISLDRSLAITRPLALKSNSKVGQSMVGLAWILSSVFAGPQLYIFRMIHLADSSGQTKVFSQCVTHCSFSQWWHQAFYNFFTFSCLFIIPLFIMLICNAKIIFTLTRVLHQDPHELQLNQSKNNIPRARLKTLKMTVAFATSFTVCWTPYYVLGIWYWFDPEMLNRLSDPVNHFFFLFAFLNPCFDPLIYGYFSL
Sequence of Beta-2 adrenergic receptor (Homo sapiens) (P07550 whole entry, looked up): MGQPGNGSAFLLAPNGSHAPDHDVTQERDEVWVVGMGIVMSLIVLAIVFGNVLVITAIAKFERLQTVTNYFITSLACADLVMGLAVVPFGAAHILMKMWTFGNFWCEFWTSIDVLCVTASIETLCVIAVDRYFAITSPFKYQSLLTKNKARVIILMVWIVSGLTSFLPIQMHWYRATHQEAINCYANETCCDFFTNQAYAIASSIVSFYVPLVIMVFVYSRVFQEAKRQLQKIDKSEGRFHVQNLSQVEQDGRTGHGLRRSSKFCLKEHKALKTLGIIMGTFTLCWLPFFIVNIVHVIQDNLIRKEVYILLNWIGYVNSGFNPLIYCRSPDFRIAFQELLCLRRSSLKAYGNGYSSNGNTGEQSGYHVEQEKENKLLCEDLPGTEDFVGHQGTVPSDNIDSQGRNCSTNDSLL
Sequence of KiSS-1 receptor (Homo sapiens) (Q969F8 whole entry, looked up): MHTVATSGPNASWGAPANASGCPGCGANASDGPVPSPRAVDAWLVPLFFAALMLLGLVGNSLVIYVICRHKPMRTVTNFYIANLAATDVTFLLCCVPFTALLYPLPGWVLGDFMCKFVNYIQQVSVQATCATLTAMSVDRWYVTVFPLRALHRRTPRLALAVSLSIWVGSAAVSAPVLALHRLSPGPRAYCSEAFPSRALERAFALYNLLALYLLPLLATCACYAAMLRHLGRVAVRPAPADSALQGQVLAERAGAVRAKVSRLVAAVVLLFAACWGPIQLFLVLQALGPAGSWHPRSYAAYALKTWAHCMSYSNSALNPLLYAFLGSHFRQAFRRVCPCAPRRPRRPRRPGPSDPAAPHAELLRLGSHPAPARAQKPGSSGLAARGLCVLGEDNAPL
Sequence of 5-hydroxytryptamine receptor 2A (Homo sapiens) (P28223 whole entry, looked up): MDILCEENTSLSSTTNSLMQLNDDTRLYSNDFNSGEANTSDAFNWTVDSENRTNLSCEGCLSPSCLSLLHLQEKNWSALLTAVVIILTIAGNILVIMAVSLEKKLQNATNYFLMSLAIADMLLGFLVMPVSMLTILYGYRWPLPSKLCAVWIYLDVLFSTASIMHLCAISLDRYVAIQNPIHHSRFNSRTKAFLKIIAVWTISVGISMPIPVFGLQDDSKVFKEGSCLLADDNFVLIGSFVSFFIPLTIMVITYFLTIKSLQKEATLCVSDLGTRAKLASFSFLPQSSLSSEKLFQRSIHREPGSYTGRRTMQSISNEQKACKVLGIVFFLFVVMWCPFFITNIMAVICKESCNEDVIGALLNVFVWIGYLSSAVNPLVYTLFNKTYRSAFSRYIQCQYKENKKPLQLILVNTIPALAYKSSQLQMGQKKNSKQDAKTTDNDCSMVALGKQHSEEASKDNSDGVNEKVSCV

Consider `NCCN1CCOCC1`, for which the Potency entry in assay [1], in assay [2], in [3], in assay [4], in assay [5] and in [6] was “inactive” throughout. Moreover, the Potency entry in [7], in [8], in assay [9], in [10], in [11] and in assay [12] was “inactive” throughout. The Potency entry in assay [13], in assay [14], in [15] and in assay [16] was “inactive” in each case.

On to `CCC(=O)Oc1ccc(/C(CC)=C(\CC)c2ccc(OC(=O)CC)cc2)cc1`, for which the Potency entry in assay [1], in [2], in assay [3], in [4], in [5] and in assay [6] was “inactive” in each case. Further, the Potency entry in assay [8], in assay [10], in assay [11], in [17], in assay [12] and in assay [13] was “inactive” each time. Moreover, the Potency result in [14], in assay [15], in assay [16] and in assay [18] was “inactive” in each case.

With `O=C(O)C(=O)Cc1ccccc1`, the Potency entry in assay [1], in assay [2], in [3], in assay [4], in assay [5] and in assay [6] was “inactive” in each case. Also, the Potency entry in [7], in assay [9], in assay [10], in [11], in [17] and in assay [12] was “inactive” each time. Also, the Potency entry in assay [13], in [14], in [15] and in [16] was “inactive” each time.

Regarding `C/C=C1\[C@H]2C=C(C)C[C@]1(N)c1ccc(=O)[nH]c1C2`, the Potency entry in assay [1], in assay [2], in assay [3], in assay [4], in assay [5] and in assay [6] was “inactive” in each case. For the same compound, the Potency entry in [7], in assay [8], in [9], in assay [13], in assay [14] and in assay [15] was “inactive” in each case. Further, the Potency result in assay [19], in assay [16] and in assay [18] was “inactive” throughout.

`CCCCCC[C@@H](O)C/C=C\CCCCCCCC(=O)OC`: the Potency result in assay [1], in assay [2], in assay [3], in assay [4], in [5] and in [6] was “inactive” each time. Moreover, the Potency result in assay [7], in assay [8], in assay [9], in assay [10], in [11] and in [12] was “inactive” in each case. Also, the Potency result in [13], in [14] and in assay [16] was “inactive” in each case.

As for `CN(C)Cc1cc(C(C)(C)C)c(O)c(C(C)(C)C)c1`, the Potency result in assay [1], in [2], in assay [3], in assay [4], in [5] and in [6] was “inactive” in each case. Further, the Potency result in [7], in [8], in assay [9], in assay [11], in [17] and in [12] was “inactive” each time. For the same compound, the Potency result in assay [13], in [14], in assay [16] and in assay [18] was “inactive” in each case.

With `C/C=C/C=C/CO`, the Potency entry in [1], in assay [2], in assay [3], in assay [4], in assay [5] and in assay [6] was “inactive” in each case. Also, the Potency entry in assay [20], in assay [8], in [10], in [11], in assay [17] and in assay [12] was “inactive” in each case. Further, the Potency entry in assay [13], in assay [14], in [15], in [16] and in assay [18] was “inactive” throughout.

Consider `C=Cc1ccc(OC(C)=O)cc1`, for which the Potency entry in assay [1], in assay [2], in [3], in assay [4], in assay [5] and in [6] was “inactive” each time. Also, the Potency result in [20], in assay [8], in [10], in assay [11], in assay [17] and in [12] was “inactive” in each case. Also, the Potency entry in assay [13], in [14], in assay [15], in assay [19] and in [18] was “inactive” each time.

For `CCc1ccc(C)cc1`, the Potency result in assay [1], in assay [2], in assay [3], in [4], in assay [5] and in [6] was “inactive” each time. Besides, the Potency result in assay [20], in assay [9], in [10], in assay [11], in assay [17] and in assay [12] was “inactive” each time. Also, the Potency result in assay [15], in assay [16] and in assay [18] was “inactive” each time.

Turning to `CC(C(=O)O)c1ccc(C(=O)c2cccs2)cc1` (configuration not stated), the Potency entry in assay [1], in [2], in assay [3], in [4], in assay [5] and in assay [6] was “inactive” throughout. Also, the Potency entry in assay [20], in [8], in [9], in [10], in assay [17] and in [12] was “inactive” throughout. Besides, the Potency result in assay [18] was “inactive”.

As to `CC(C)c1ccccc1`, the Potency entry in assay [1], in [2], in [3], in assay [4], in assay [5] and in [6] was “inactive” throughout. Moreover, the Potency entry in [20], in [8], in assay [9], in [10], in assay [11] and in assay [17] was “inactive” throughout. The Potency entry in assay [12], in assay [13], in assay [15], in assay [16] and in [18] was “inactive” in each case.

On to `CC1(C)[C@@H](O)CC[C@]2(C)[C@H]3C(=O)C=C4[C@@H]5C[C@@](C)(C(=O)O)CC[C@]5(C)CC[C@@]4(C)[C@]3(C)CC[C@@H]12`, for which the Potency in [1] was 67.8 µM (active); in assay [2] it was 34.3 µM (active); in assay [20], 32 µM (active); in assay [11] it was 48.4 µM (active). Moreover, the Potency entry in [3], in assay [4], in [5], in assay [6], in assay [9] and in [17] was “inactive” in each case. Besides, the Potency result in assay [15], in assay [19], in [16] and in [18] was “inactive” throughout.

Values taken from PubChem BioAssay (Tox21).
